# From PubChem BioAssay
# Unmarked numbers belong to inactive results. Where a call stands in place of a potency, no number is given. For some assays here: Potency and affinity values are given separately. Activity calls are given as the source filed them. Unless noted, no rule for the calls is given here.
# Tests used:
# [1] = antimalarial activity against Dd2 strain (AID 2302;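 active = growth inhibition above 50% at the single 2 µM test dose, taken to imply half-maximal potency below 2 µM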); conditions: P. falciparum Dd2 in RBCs, LDH growth readout, 72 h; at 2 µM; hits give high values
# [2] = HepG2 cytotoxicity, primary screen, cytotoxicity control for P. falciparum antimalarial project, cell-based, ATP luminescence (AID 2303;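 active = inhibition above 50%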); conditions: HepG2 viability, 24-48 h, at 10 µM, hits give high values
# [3] = molecular target: L-lactate dehydrogenase (Plasmodium falciparum (isolate CDC / Honduras)) (UniProt Q27743); test: PfLDH activity inhibition – cell lysate, 3D7 strain, counter-screen for P. falciparum growth inhibition project (AID 2304); conditions: P. falciparum 3D7 crude extract, LDH APAD/NBT absorbance; at 2 µM; hits give high values
# [4] = inhibition of 3D7 malaria parasite growth – strain 3D7 (AID 2306); conditions: P. falciparum 3D7 erythrocytic growth, LDH absorbance, 72 h; at 2 µM; hits give high values
# [5] = molecular target: Calcium-dependent protein kinase 1 (Plasmodium falciparum (isolate 3D7)) (UniProt P62344); test: PfCDPK1 kinase inhibitors, biochemical, TCAMS library (AID 1159585; cut-off not given, nearly all actives have IC50 up to about 0.98 µM;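 also: inhibitors leave more ATP so luminescence rises with inhibition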); conditions: recombinant PfCDPK1, Kinase-Glo ATP depletion luminescence
# [6] = molecular target: Plasmodium falciparum protein kinase 6 (PK6, PF3D7_1337100) (UniProt Q8IDW1); test: PfPK6 kinase inhibitors, biochemical, TCAMS library (AID 1159586); conditions: recombinant PfPK6, Kinase-Glo ATP depletion luminescence
# [7] = molecular target: Protein kinase 7 (PK7), Plasmodium falciparum 3D7 (PF3D7_0213400) (UniProt Q7YTF7); test: inhibition of Plasmodium PK7 catalytic activity – biochemical, TCAMS antimalarial set, Kinase-Glo luminescence (AID 1159587); conditions: recombinant PfPK7, Kinase-Glo ATP depletion luminescence
# [8] = molecular target: Calcium-dependent protein kinase 4 (Plasmodium falciparum (isolate 3D7)) (UniProt Q8IBS5); test: PfCDPK4 kinase inhibitors, biochemical, TCAMS library (AID 1159588; cut-off not given, nearly all actives have IC50 up to about 0.91 µM); conditions: recombinant PfCDPK4, Kinase-Glo ATP depletion luminescence
# Sequence of Calcium-dependent protein kinase 4 (Plasmodium falciparum (isolate 3D7)) (Q8IBS5 whole entry, looked up): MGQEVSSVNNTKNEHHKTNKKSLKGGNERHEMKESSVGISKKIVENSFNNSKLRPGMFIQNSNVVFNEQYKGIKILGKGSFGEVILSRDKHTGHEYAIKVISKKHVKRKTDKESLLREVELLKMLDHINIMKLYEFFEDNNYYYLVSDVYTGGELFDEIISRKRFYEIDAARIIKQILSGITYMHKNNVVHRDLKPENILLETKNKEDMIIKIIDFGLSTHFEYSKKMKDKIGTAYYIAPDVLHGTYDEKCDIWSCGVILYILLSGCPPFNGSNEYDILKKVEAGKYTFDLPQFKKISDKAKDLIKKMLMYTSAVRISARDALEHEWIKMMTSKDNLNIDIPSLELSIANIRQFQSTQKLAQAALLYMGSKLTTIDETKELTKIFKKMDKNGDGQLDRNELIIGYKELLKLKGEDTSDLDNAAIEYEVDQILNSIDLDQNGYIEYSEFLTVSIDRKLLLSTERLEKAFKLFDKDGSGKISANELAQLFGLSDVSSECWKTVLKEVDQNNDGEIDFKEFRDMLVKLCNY
# Sequence of Plasmodium falciparum protein kinase 6 (PK6, PF3D7_1337100) (Q8IDW1 1-305): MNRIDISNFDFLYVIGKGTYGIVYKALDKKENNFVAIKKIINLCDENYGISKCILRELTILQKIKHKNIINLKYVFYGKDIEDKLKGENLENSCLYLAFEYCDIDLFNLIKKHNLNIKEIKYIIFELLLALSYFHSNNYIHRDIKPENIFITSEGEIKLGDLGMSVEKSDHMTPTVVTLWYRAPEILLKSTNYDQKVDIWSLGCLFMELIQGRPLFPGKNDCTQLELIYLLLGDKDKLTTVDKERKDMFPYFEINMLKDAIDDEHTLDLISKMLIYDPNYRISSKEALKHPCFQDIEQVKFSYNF
# Sequence of Protein kinase 7 (PK7), Plasmodium falciparum 3D7 (PF3D7_0213400) (Q7YTF7 1-343): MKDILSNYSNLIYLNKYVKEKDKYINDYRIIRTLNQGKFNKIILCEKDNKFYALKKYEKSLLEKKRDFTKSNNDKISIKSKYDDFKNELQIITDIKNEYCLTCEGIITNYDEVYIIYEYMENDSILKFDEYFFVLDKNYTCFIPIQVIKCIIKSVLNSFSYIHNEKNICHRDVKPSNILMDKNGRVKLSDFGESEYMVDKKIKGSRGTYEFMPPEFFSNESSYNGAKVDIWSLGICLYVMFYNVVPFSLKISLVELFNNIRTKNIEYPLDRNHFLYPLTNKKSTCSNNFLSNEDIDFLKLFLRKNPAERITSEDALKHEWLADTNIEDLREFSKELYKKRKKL
# Sequence of L-lactate dehydrogenase (Plasmodium falciparum (isolate CDC / Honduras)) (Q27743 whole entry, looked up): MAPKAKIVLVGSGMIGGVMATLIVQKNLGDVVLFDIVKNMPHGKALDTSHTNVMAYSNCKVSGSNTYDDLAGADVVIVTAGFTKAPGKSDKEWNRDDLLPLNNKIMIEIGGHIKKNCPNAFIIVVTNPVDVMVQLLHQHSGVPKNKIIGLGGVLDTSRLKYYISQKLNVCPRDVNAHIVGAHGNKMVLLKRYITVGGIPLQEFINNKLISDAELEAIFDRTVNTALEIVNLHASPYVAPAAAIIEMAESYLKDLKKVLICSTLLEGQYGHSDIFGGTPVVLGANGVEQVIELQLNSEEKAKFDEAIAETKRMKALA
# Sequence of Calcium-dependent protein kinase 1 (Plasmodium falciparum (isolate 3D7)) (P62344 whole entry, looked up): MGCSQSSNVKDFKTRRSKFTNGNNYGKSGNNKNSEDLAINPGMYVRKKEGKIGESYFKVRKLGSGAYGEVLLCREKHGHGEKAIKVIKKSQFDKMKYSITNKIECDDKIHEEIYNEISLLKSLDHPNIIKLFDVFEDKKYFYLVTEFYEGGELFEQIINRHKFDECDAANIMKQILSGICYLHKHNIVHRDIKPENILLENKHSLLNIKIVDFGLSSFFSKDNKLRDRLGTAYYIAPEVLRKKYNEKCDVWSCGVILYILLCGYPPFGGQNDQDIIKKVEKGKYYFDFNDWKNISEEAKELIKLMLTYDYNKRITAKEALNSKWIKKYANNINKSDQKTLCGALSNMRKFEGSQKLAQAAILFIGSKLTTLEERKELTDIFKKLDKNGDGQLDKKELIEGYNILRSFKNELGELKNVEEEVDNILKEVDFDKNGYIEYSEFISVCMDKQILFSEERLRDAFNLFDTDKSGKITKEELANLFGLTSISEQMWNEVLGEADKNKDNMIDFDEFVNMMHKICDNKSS
SMILES,growth inhibition [1],inhibition [2],inhibition [3] [%],growth inhibition [4],outcome [5],outcome [6],outcome [7],outcome [8]
CNC(=C[N+](=O)[O-])NCCSCc1cc(C)c(CN(C)C)s1,96% (active),48%,-1,98% (active),inactive,inactive,inactive,inactive
CCCCCCNc1cc(C)nc2ccc(OC)cc12,94% (active),19%,-2,100% (active),inactive,inactive,inactive,inactive
Cc1nc(/N=C(\N)NC(=O)NC2CCCCC2)nc2ccccc12,99% (active),21%,-2,95% (active),inactive,inactive,inactive,inactive
COC(=O)[C@@H](NC(=O)[C@@H](Nc1ccc(C#N)c2ccccc12)C(C)(C)C)c1ccc(O)cc1,74% (active),-4%,1,101% (active),inactive,inactive,inactive,inactive
CC(=O)Nc1ccc(S(=O)(=O)Nc2c(C)cc(Cc3cnc(N)nc3N)cc2C)cc1,-1%,6%,5,94% (active),inactive,inactive,inactive,inactive
CC(C)Sc1nc2c(c(=O)n1CCc1ccccc1)C1(CCCCC1)Cc1ccccc1-2,5%,8%,1,92% (active),inactive,inactive,inactive,inactive
CCN(CC)CCN(Cc1ccc(-c2ccc(C(F)(F)F)cc2)cc1)C(=O)Cn1c(CCc2ccc(F)c(C#N)c2)nc(=O)c2ccccc21,55% (active),18%,-2,98% (active),inactive,inactive,inactive,inactive
Clc1cc(Nc2ncnc3sc(C#Cc4ncc[nH]4)cc23)ccc1OCc1ccccn1,6%,10%,-3,101% (active),inactive,inactive,inactive,inactive
CN(C)CCC1CCN(CCS(=O)(=O)c2cccc(Nc3ccc(-c4cccc(F)c4)cn3)c2)CC1,59% (active),94% (active),5,100% (active),inactive,inactive,inactive,inactive
COc1cccc(CNC(=O)NC2CCN(c3ccnc(Nc4ccc(F)cc4)n3)C2)c1 (stereo not given),64% (active),20%,-7,94% (active),inactive,inactive,inactive,inactive
Cn1cncc1C(=O)Nc1cccc(-c2ccc(-c3nc4ccc(F)cc4[nH]3)s2)c1,27%,-9%,1,99% (active),inactive,inactive,inactive,inactive
Fc1ccc2nc(-c3ccc(-c4ccc(CNCc5ccccc5)cc4)cc3)[nH]c2c1,94% (active),35%,-4,101% (active),inactive,inactive,inactive,inactive
Cc1cc(N2CCCC2)nc(Nc2ccc(NC(=O)Nc3ccccc3)cc2)n1,100% (active),35%,1,99% (active),inactive,inactive,inactive,inactive
CC(C)(C)c1ccc(CNC(=O)c2cc(CNC3CCC(N)CC3)ccc2O)cc1 (stereo not given),1%,1%,0,94% (active),inactive,inactive,inactive,inactive
Cc1cccc(C)c1N1CCN(C2CCC(NC(=O)c3cc4ccccc4[nH]3)CC2)CC1 (stereo not given),64% (active),31%,-7,101% (active),inactive,inactive,inactive,inactive
Fc1ccc(Nc2ccnc3cc(-c4cccc(CN5CCCCC5)c4)ccc23)c(Cl)c1,58% (active),3%,-1,91% (active),inactive,inactive,inactive,inactive
Oc1ccc(CCNc2nc(NCCCOc3cccc(-c4ccccc4)c3)nc(N3CCNCC3)n2)cc1,14%,40%,-2,89% (active),inactive,inactive,inactive,inactive
CC(C)CNCc1cccc(-c2cccc(CNC3CCN(Cc4ccccc4)CC3)c2)c1,99% (active),32%,-2,102% (active),inactive,inactive,inactive,inactive
O=C(O)c1ccc(-c2c[nH]c3ncc(-c4ccc(Cl)cc4)cc23)cc1,99% (active),39%,7,97% (active),inactive,inactive,inactive,inactive
COc1cc2nc(Nc3ccc4c(cnn4Cc4ccccc4)c3)nc(Nc3ccc4c(cnn4Cc4ccccc4)c3)c2cc1OC,100% (active),4%,7,99% (active),inactive,inactive,inactive,inactive

SMILES,growth inhibition [1],inhibition [2],inhibition [3] [%],growth inhibition [4],outcome [5],outcome [6],outcome [7],outcome [8]
O=C(CCCCCNC(=O)c1ccc(O)c(-c2ccc(Cl)c(Cl)c2)c1)NCCN1CCOCC1,0%,-7%,-3,95% (active),inactive,inactive,inactive,inactive
FC(F)(F)c1ccc2nc(-c3ccc(-c4ccc(CN5CCN(c6ccncc6)CC5)cc4)s3)[nH]c2c1,50% (active),97% (active),2,100% (active),inactive,inactive,inactive,inactive
COc1ccc(CN2CCCN(Cc3ccc(C(=O)Nc4ccc(Cl)cc4)cc3)CC2)cc1,3%,46%,0,91% (active),inactive,inactive,inactive,inactive
c1ccc2nc(NCCCCCCCCNc3ccc4ccccc4n3)ccc2c1,37%,52% (active),-5,100% (active),inactive,inactive,inactive,inactive
O=c1n(CC2CCCCC2)c2cc(Cl)cc(OCCNc3ccncc3)c2n1CC1CCCCC1,64% (active),2%,-3,100% (active),inactive,inactive,inactive,inactive
O=C(NC1CCC(N2CCN(c3cccc4[nH]ccc34)CC2)CC1)c1cc2cccnc2[nH]1 (stereo not given),85% (active),9%,-2,99% (active),inactive,inactive,inactive,inactive
CC(C)(C)c1nn(-c2ccccc2)c2[nH]c(=O)c(CNCCc3ccccc3)cc12,90% (active),-7%,0,94% (active),inactive,inactive,inactive,inactive
Nc1c2c(nc3ccc(C(=O)Nc4ccccc4)cc13)CCCC2,78% (active),20%,-3,100% (active),inactive,inactive,inactive,inactive
COc1cc(NC2CCCC(NCc3cn(S(=O)(=O)c4ccccc4)c4ccccc34)C2)nc2ccccc12 (stereo not given),61% (active),4%,2,100% (active),inactive,inactive,inactive,inactive
CSc1cccc(Nc2nc3ccc(S(=O)(=O)NC(C)C(C)C)cc3n2[C@H](C)C(C)(C)C)c1 (stereo not given in full),98% (active),-10%,0,97% (active),inactive,inactive,inactive,inactive
COc1ccc(NC(=O)[C@H](CC(C)C)Nc2cc(C)nc(NCCc3cccs3)n2)cc1,68% (active),5%,4,100% (active),inactive,inactive,inactive,inactive
COc1cccc(CN2CCCC(COC(c3ccc(F)cc3)c3ccc(F)cc3)C2)c1O (stereo not given),100% (active),24%,4,98% (active),inactive,inactive,inactive,inactive
C[C@H](Cc1ccc(C[C@@H](C)NC[C@H](O)c2cccc(Cl)c2)cc1)NC[C@H](O)COc1ccccc1,60% (active),99% (active),-2,96% (active),inactive,inactive,inactive,inactive
CO/C(=C\C=C\c1cc2cc(Cl)c(Cl)cc2[nH]1)C(=O)NCCN1CCCCC1,86% (active),16%,1,81% (active),inactive,inactive,inactive,inactive
COc1ccc2nccc([C@@H](O)CN3CCC(NC(=O)CCC(=O)c4cc(C(C)(C)C)ccc4OC)CC3)c2c1,51% (active),26%,-9,94% (active),inactive,inactive,inactive,inactive
CCOc1cc(Br)c(C(C)NC(=O)c2ccccc2)cc1OCC (stereo not given),10%,-2%,5,92% (active),inactive,inactive,inactive,inactive
CCN(CC)S(=O)(=O)c1ccc(C=CC(=O)Nc2cc(Cl)ccc2N2CCOCC2)cc1,65% (active),3%,4,90% (active),inactive,inactive,inactive,inactive
Cc1cccc2[nH]c(-c3cccc(-c4ccc(C(=O)NCc5nccn5C)cc4)c3)nc12,9%,18%,1,100% (active),inactive,inactive,inactive,inactive
CS(=O)(=O)c1ccc(-c2cnc(N)c(-c3cccc(O)c3)c2)cc1,97% (active),48%,-3,98% (active),inactive,inactive,inactive,inactive
Cc1ccc([C@@H]2CC(=O)CC(c3ccccn3)[C@H]2[N+](=O)[O-])cc1 (stereo not given in full),2%,5%,-1,97% (active),inactive,inactive,inactive,inactive
